# Screening results deposited in PubChem BioAssay by several laboratories.
# Compounds with a hit are over-represented: about 1.4% of the library has one in this group of screens.
# BCLXL inh: blocks human Bcl-xL binding to Bim BH3 peptide | Q07817 | GST-Bcl-xL / FITC-Bim BH3 peptide fluorescence polarization | inhibition, % at 10.9 µM | 320,000 compounds, 0.7% hits | AID 2129;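 active = inhibition above the mean of all tested compounds plus 3 SD, cutoff set per campaign, cut at about 30% in these data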;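 also: 0% = DMSO wells and 100% = unlabeled Bim-BH3 peptide competitor; inhibitors lower millipolarization by displacing the labeled peptide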
# MEX-5 binding: C. elegans MEX-5 TCR-2 RNA binding activity; 300,000 compounds, 0.38% hits; activity score (negative = inhibition of binding), % at 10 µM; MEX-5/FITC-TCR2 RNA binding, fluorescence polarization; hits give low values; Q9XUB2; AID 1832;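 active = inhibition past about -25% in most replicates, and total fluorescence under double the plate's negative control median, limit read from the data; inconclusive = replicates evenly split on the limit, or fluorescence at least double controls; inactive = too little inhibition in most replicates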;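 also: 0% = DMSO and -100% = 5 µM competing unlabeled TCR2 RNA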
# MCL1 BIM primary: disrupts human MCL1 binding to BIM-BH3 peptide | Q07820 | GST-MCL1 / FITC-Bim-BH3 fluorescence polarization | inhibition, % at 10.9 µM | 320,000 compounds, 0.68% hits;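 active = inhibition above the mean inhibition of all tested compounds plus 3 SD, set per campaign, cut at about 40% in these data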;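 also: 0% = DMSO wells and 100% = unlabeled Bim-BH3 peptide control; higher means more loss of mP so more displacement of Bim peptide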
# EBV gp42 inh: blocks Epstein-Barr virus glycoprotein 42 binding; Q1HVG2; Fluorescence polarization binding assay, mP read-out; inhibition, % (tested at 21.74 µM); 220,000 compounds, 0.42% hits; in the data active = inhibition above about 50%
# GLD-1 TGE inh: GLD-1-TGE RNA interaction inhibition (C. elegans); purified GLD-1 + fluorescein TGE RNA, fluorescence polarization; inhibition, % at 5.96 µM; Q17339; 320,000 compounds, 0.44% hits;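 active = percent inhibition above a per-plate cutoff, the plate mean of test compounds plus 3 SD, cut at about 30% in these data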;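 also: 0% = DMSO wells with GLD-1 and probe and 100% = wells lacking GLD-1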
# Target sequence (Q17339 whole entry, looked up): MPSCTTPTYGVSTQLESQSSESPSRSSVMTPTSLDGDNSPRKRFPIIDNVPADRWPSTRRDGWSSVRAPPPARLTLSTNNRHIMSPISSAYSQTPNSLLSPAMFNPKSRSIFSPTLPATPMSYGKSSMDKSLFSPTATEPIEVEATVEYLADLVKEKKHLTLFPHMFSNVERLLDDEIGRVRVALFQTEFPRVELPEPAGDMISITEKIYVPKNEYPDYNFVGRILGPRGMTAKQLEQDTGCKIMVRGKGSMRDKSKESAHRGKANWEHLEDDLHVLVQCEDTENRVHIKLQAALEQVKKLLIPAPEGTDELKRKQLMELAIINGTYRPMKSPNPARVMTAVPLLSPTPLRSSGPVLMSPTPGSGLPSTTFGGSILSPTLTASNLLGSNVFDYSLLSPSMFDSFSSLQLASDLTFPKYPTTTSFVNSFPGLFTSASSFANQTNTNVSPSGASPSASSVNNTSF
# eLon inh: inhibitors of E. coli Lon protease; inhibition, % at 7.94 µM; P0A9M0; 360,000 compounds, 0.42% hits; purified E. coli Lon protease, fluorescence polarization; in the data active = inhibition above about 13%, passing the limit was not always enough;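 also: 0% = enzyme with probe and DMSO and 100% = no enzyme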
# BCLXL inh confirm: Bcl-xL (human) inhibition, MCL1 counter-screen confirmation. AID 2166. GST-Bcl-xL / FITC-Bim BH3 peptide FP binding. inhibition, % at 10.9 µM. 1,700 compounds, 54% hits. shares compounds with MCL1 BIM primary;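 active = inhibition above a cutoff equal to the mean inhibition of all tested compounds plus 3 SD, cut at about 30% in these data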;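 also: 0% = DMSO wells and 100% = unlabeled Bim BH3 control peptide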
# MCL1 inh confirm: confirmation of human MCL1 and BIM-BH3 interaction inhibitors. GST-MCL1 / FITC-Bim-BH3 fluorescence polarization. 1,700 compounds, 61% hits. AID 2168. inhibition, % at 10.9 µM. shares compounds with MCL1 BIM primary;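 active = inhibition above the average of all tested compounds plus 3 SD, cut at about 40% in these data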;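 also: 0% = DMSO wells and 100% = unlabeled Bim-BH3 control peptide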
# GLD1 RNA confirm: confirmation of C. elegans GLD-1 TGE RNA binding inhibitors | shares compounds with GLD-1 TGE inh | GLD-1/FL-TGE RNA fluorescence polarization, biochemical | inhibition, % at 5.96 µM | 550 compounds, 10% hits | AID 2459;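 active = average inhibition across triplicates above the hit cutoff set in the primary screen, cut at about 32% in these data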;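 also: 0% = GLD-1 with RNA probe and DMSO and 100% = wells lacking GLD-1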
# eLon confirm: confirmation of E. coli Lon protease inhibitors | shares compounds with eLon inh | purified E. coli Lon, fluorescence polarization | inhibition, % at 7.94 µM | 1,400 compounds, 31% hits | AID 602230; in the data active = inhibition above about 16%;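 also: 0% = enzyme with probe and DMSO and 100% = no enzyme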
# An asterisk follows results filed as active; ? = inconclusive; . = no result shown; + = active, no number; ! = repeats disagree.
SMILES,BCLXL inh,MEX-5 binding,MCL1 BIM primary,EBV gp42 inh,GLD-1 TGE inh,eLon inh,BCLXL inh confirm,MCL1 inh confirm,eLon confirm,others
CCc1ccc(NC(=O)CSCc2nc(N)nc(Nc3ccccc3CC)n2)cc1,-2,2,-1,-8,-2,-9,.,.,.,
CN(C)/C=N/c1cc(=O)[nH]c(=O)n1CC1CC1,6,2,6,-7,3,-3,.,.,.,
COc1ccc(N=Nc2nc3ccc(Br)cc3n2C)cc1,+,-50*,+,51*,176*,+,88*,116*,92*,
CN1C=CC2=C(C#N)C(N)C(C#N)(C#N)C(c3ccccc3)C2C1 (centres undefined),90*,?,90*,63*,46*,17*,40*,56*,-31,
CC(=O)Nc1ccc(N2C(=O)c3cccc4c(O)ccc(c34)C2=O)cc1,+,-20,+,.,+,+,+,+,+,
O=C(NCc1ccco1)C(c1ccncc1)N(C(=O)Cn1nnc2ccccc21)c1ccccc1F (centres undefined),1,-4,-1,.,2,6,.,.,.,
O=S1(=O)CCOCCN1Cc1ccc(Cl)cc1Cl,4,6,-2,.,8,.,.,.,.,
Cc1cc(Cl)ccc1OCc1cn2cccnc2n1,6,-1,6,-8,9,-7,.,.,.,
C=CCn1c(=O)[nH]c2nc3cc(N=CN(C)C)c(C)cc3nc2c1=O,+,-51*,+,118*,181*,158*,186*,+,+,
Cc1ccccc1N=C(N)Nc1ccccc1C,63*,.,71*,.,43*,13,63*,85*,.,GLD1 RNA confirm=43*
O=C1NC(=S)/C(=C\c2ccc(-c3ccccc3Cl)o2)S1,58*,-42*,62*,60*,60*,48*,91*,116*,20*,GLD1 RNA confirm=29
CCOC(=O)C1CCCN(C(=O)C2c3ccccc3Oc3ccccc32)C1 (centres undefined),+,-7,+,-2,189*,+,42*,55*,36*,
CN1Cc2c(N)cccc2C(c2ccccc2)C1 (centres undefined),79*,-6,92*,29,39*,55*!,26,25,75*,GLD1 RNA confirm=13
CCn1c(CSc2ncccn2)nnc1SCC(=O)N1CCc2ccccc21,99*,1,103*,-19,36*,1,7,-1,.,GLD1 RNA confirm=-6
Cc1ccc2c(c1)CCCN2CC(=O)N(C)c1c(N)n(Cc2ccccc2)c(=O)[nH]c1=O,122*,.,141*,.,15,146*,132*,147*,-69,
Cc1ccc(C)c(-n2c3nc(=O)[nH]c(=O)c-3cc3cc([N+](=O)[O-])ccc32)c1,76*,.,87*,59*,59*,60*,51*,74*,3,GLD1 RNA confirm=27
Cc1ccc(C)c(NC(=O)CCC(=O)NN=C2CCCC2)c1,.,.,.,.,.,2,.,.,.,
CCOc1ccc(S(=O)(=O)N(C)CC(=O)NCc2ccccn2)cc1,0,1,-2,.,1,-1,.,.,.,
Nc1cc2c3c(cccc3c1)C(=O)N(CCN1CCCC1)C2=O,125*,-28*,145*,95*,36*,94*,99*,132*,82*,
COc1ccccc1C1C=C(c2ccccc2)Nc2nnnn21 (centres undefined),0,2,2,-7,4,-12,.,.,.,
CN1CCc2cc3c(c4c2[C@H]1[C@H](O)c1ccccc1-4)OCO3,111*,-84*,124*,59*,48*,59*,61*,80*,27*,
COC(=O)c1cc2c(C)c(C)c3ccccn3c-2c1C(=O)OC,112*,?,115*,50*,86*,22*,71*,81*,60*,
O=C1c2cccc3c(O)ccc(c23)C(=O)N1c1ccc(Cl)cc1,+,-41*,+,.,+,+,+,+,+,
C(=Nc1cccc2c(N=Cc3ccco3)cccc12)c1ccco1,82*,-3,76*,33,43*,7,25,22,.,GLD1 RNA confirm=3
COC(=O)CCCC1=CC2=C(c3ccccc3)C(=O)C(C)(OC(=O)C3CCCC3)C(=O)C2=CN1CCN1CCOCC1 (centres undefined),120*,-6,154*,-9,90*,84*,68*,86*,24*,
SMILES,BCLXL inh,MEX-5 binding,MCL1 BIM primary,EBV gp42 inh,GLD-1 TGE inh,eLon inh,BCLXL inh confirm,MCL1 inh confirm,eLon confirm,others
Cc1cc(C)c(C#N)c(SCC(=O)C2CC2)n1,8,2,4,-10,2,-8,.,.,.,
CN(C)c1ccc(NC(=O)C(=O)C2C(=O)Nc3ccccc32)cc1 (centres undefined),5,-3,3,-13,1,5,.,.,.,
COc1ccc(-c2onc3ccc(Br)cc23)cc1,113*,-13,132*,127*,97*,39*,111*,134*,86*,
Cc1n[nH]c(C)c1N1C(=O)c2cccc3c(N4CCCCCC4)ccc(c23)C1=O,+,-53*,+,193*,+,69*,184*,+,-48,
Cn1nc([N+](=O)[O-])c(C(C#N)c2ccccn2)c(Cl)c1=O (centres undefined),48*,-9,60*,-3,25,17*,23,15,12,
O=S(=O)([N-]c1nc2ccccc2nc1-[n+]1ccc(-c2ccncc2)cc1)c1ccccc1,188*,-5,+,56*,153*,47*,150*,183*,131*,
CCC(C(=O)NCC1CCCO1)N(C(=O)c1snc(C(N)=O)c1N)c1ccc(Cl)cc1 (centres undefined),2,3,-4,.,-2,6,.,.,.,
Cc1ccc(NC(=O)CC2SC3=NCCCN3C2=O)c(C)c1 (centres undefined),110*,-9,112*,5,82*,64*,51*,56*,17*,
